PubChem BioAssay (NCI)
This is part of a sample that, as a whole, favours compounds with a hit. Of some 83,000 tested, about 20% had one in any assay.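 Growth was measured after 48 h exposure to one concentration of compound in 96-well plates. Values under 10 count as active.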 The source made the active and inactive calls.

How the values were obtained:
Assay in all cases: NCI-60 one-dose screen, 48 h (100 = growth as untreated, 0 = no growth, -100 = all killed)
Details in all cases: 10 µM
[1] = test system: NCI-H23 lung
[2] = test system: NCI-H226 lung
[3] = test system: HOP-62 NSCLC
[4] = test system: NCI-H460 lung
[5] = test system: NCI-H522 lung
[6] = test system: A549/ATCC NSCLC
[7] = test system: DU-145 prostate
[8] = test system: K-562 leukemia
[9] = test system: MALME-3M melanoma
[10] = test system: MDA-MB-231 breast
[11] = test system: RXF 393 renal
[12] = test system: SF-268 CNS
[13] = test system: SF-295 CNS
[14] = test system: SF-539 CNS
[15] = test system: UACC-257 melanoma
[16] = test system: M14 melanoma
[17] = test system: 786-0 renal
[18] = test system: COLO 205 colon

Measured: growth

Nc1ccc(CC[C@H]2CCC/C=C/[C@@H]3C[C@H](O)C[C@H]3[C@H](O)/C=C/C(=O)O2)cc1
inactive: [3] 14.2% | [4] 10.5% | [6] 11.9% | [7] 16.2% | [8] 11.4% | [12] 10.2% | [13] 13% | [14] 25.3%
active: [1] -22.7% | [2] 5.2% | [5] -46.6% | [9] -14% | [10] -80.5% | [11] -36.3% | [15] 4.74% | [16] 3.35%

Cc1cc(Cl)ccc1Nc1nc(C(F)(F)F)ccc1C(=O)N/N=C/c1c(Cl)cccc1Cl
active: [2] 7.42% | [3] -4.74% | [4] 1.31% | [5] -16.7% | [17] -63.5% | [18] -52.8% | [8] 7.36% | [10] -17.2% | [13] -37.7% | [14] 5.69% | [16] 7.93%
inactive: [1] 19% | [12] 12.8% | [15] 13.1%

CS(=O)(=O)c1nccc(-c2c(-c3cccc(OCCc4ccccc4)c3)nc3sccn23)n1
inactive: [1] 95.6% | [2] 81.4% | [3] 93% | [4] 106% | [5] 90.5% | [6] 101% | [17] 108% | [18] 103% | [7] 108% | [8] 95.5% | [9] 102% | [10] 93.7% | [11] 118% | [12] 106% | [13] 109% | [14] 103% | [15] 101% | [16] 114%

CC(=O)Nc1ccc(S(=O)(=O)N/N=C(\C)c2ccc(C)cc2C)cc1
inactive: [1] 105% | [2] 107% | [3] 100% | [4] 106% | [5] 91.1% | [6] 99.9% | [17] 105% | [18] 103% | [7] 112% | [8] 94.9% | [10] 113% | [11] 129% | [12] 104% | [14] 98.3% | [15] 95.1% | [16] 106%

COc1ccc(Cl)cc1Nc1nc(C(F)(F)F)ccc1C(=O)N/N=C/c1ccc(Cl)cc1
inactive: [1] 64.1% | [2] 52.1% | [3] 44.8% | [4] 26.9% | [5] 31.6% | [17] 13.6% | [18] 18% | [8] 28.6% | [10] 30.5% | [12] 37.2% | [13] 18.5% | [14] 34% | [15] 43.3% | [16] 57.3%

COc1cc(C2CC(c3ccc4c(c3)OCO4)=NN2c2ccccc2)cc(OC)c1OC (centres undefined)
inactive: [1] 93.9% | [2] 102% | [3] 104% | [4] 103% | [5] 73.4% | [6] 98.5% | [17] 95.9% | [18] 86.8% | [7] 107% | [8] 48.8% | [10] 82.2% | [11] 106% | [12] 83.6% | [13] 91.2% | [15] 90.3% | [16] 91.6%

COc1cc(-c2ccc(N=Nc3ccc4c(S(=O)(=O)O)ccc(N)c4c3O)c(OC)c2)ccc1N=Nc1ccc2c(S(=O)(=O)O)ccc(N)c2c1O
inactive: [1] 101% | [2] 102% | [3] 85.9% | [4] 108% | [5] 105% | [6] 106% | [17] 120% | [18] 95.7% | [7] 122% | [8] 121% | [10] 106% | [11] 93.3% | [12] 102% | [14] 102% | [15] 109% | [16] 107%

Cc1ccc(NC(=S)NNC(=S)Nc2ccc(C)cc2)cc1
inactive: [1] 72.8% | [2] 94.7% | [3] 45.2% | [4] 89.4% | [5] 32.7% | [6] 67% | [17] 58.9% | [18] 84.3% | [7] 102% | [8] 19.4% | [10] 72.5% | [11] 91.5% | [12] 85% | [13] 30% | [14] 62.5% | [15] 75.8% | [16] 44.2%

CCN(CC)c1ccc(/C=C2\SC(=O)C(Nc3nnc(-c4cccnc4SCc4ccccc4)o3)C2=O)cc1 (centres undefined)
inactive: [1] 21.7% | [2] 20.1% | [3] 30.5% | [6] 12.2% | [7] 28.9% | [8] 14.5% | [9] 57.9% | [10] 39.4% | [12] 57.3% | [13] 12.2% | [14] 13.8% | [15] 56.9%
active: [4] 3.5% | [5] -17.6% | [11] -13.2% | [16] -11.6%

COc1ccc(C(=O)c2cc3c(OC)c(OC)c(OC)cc3[nH]2)cc1
active: [8] 7.74%
inactive: [1] 32.3% | [2] 86.5% | [3] 77.8% | [4] 16.8% | [5] 25.4% | [6] 36.6% | [17] 73.2% | [18] 37.4% | [7] 81.8% | [10] 56.3% | [11] 72% | [12] 63.5% | [13] 143% | [14] 66.1% | [15] 87.8% | [16] 30.2%

CS(=O)(=O)c1nccc(-c2c(-c3cccc(OCc4ccc(F)cc4)c3)nc3sccn23)n1
active: [7] -53.8%
inactive: [1] 53% | [2] 55.5% | [3] 90.1% | [4] 98.8% | [5] 24.4% | [6] 104% | [17] 79.5% | [18] 91.2% | [8] 47.3% | [9] 60.4% | [10] 77.5% | [11] 79.6% | [12] 90.2% | [13] 105% | [14] 104% | [15] 17% | [16] 71.2%

Cc1c2c(nn1C(=O)c1nn(-c3ccc(Cl)cc3)cc1O)-c1ccccc1CC2
active: [4] 9.48% | [5] -8.04% | [18] -4.51% | [8] -11.5% | [13] -15.1% | [14] 9.85% | [15] -1.88%
inactive: [1] 16.6% | [2] 22% | [3] 23.7% | [6] 21.8% | [17] 21.1% | [7] 24.1% | [10] 38.1% | [11] 31.8% | [12] 33.9%

COc1nc2c(c(=O)n1C)CN(c1ccccc1)C(=O)C(C)N2 (centres undefined)
inactive: [1] 95.7% | [2] 95.6% | [3] 88.1% | [4] 104% | [5] 84.6% | [6] 99.2% | [17] 97.5% | [18] 115% | [7] 114% | [8] 101% | [10] 98.3% | [11] 95.2% | [12] 97.1% | [13] 105% | [14] 96.1% | [15] 93.5% | [16] 95.3%

COc1cc(-c2csc(NC(=O)Nc3cc(C(F)(F)F)cc(C(F)(F)F)c3)n2)cc(OC)c1OC
active: [1] 4.18% | [5] -14.6% | [18] 0.569% | [9] 6.56% | [13] -10.4%
inactive: [2] 24.8% | [3] 13.1% | [4] 10.9% | [6] 11.9% | [17] 13.4% | [7] 20.3% | [8] 17.5% | [10] 14.4% | [11] 47% | [12] 32.7% | [14] 23% | [16] 21.9%

N#Cc1cnn(C(=O)c2nn(-c3ccc(Cl)cc3)cc2O)c1N
active: [1] 9.65% | [4] 3.09% | [5] -13.7% | [18] -23.4% | [8] -17.5% | [13] -25.6%
inactive: [2] 18.4% | [3] 19.2% | [6] 15.1% | [17] 17.3% | [7] 34.9% | [10] 38.5% | [11] 39.3% | [12] 29.5% | [14] 12.8% | [15] 19% | [16] 24.3%

O=C(CNc1nnc(-c2cccnc2SCc2ccccc2)s1)Nc1nc(Cl)cc(Cl)n1
inactive: [1] 112% | [2] 107% | [3] 95.4% | [4] 123% | [5] 102% | [6] 120% | [7] 100% | [8] 109% | [9] 98.8% | [10] 104% | [11] 124% | [12] 91.5% | [13] 103% | [14] 110% | [15] 157% | [16] 106%

CN(C)CCOc1ccccc1NC1=C(Cl)C(=O)C(Nc2ccccc2OCCN(C)C)=C(Cl)C1=O
inactive: [1] 64.1% | [2] 93.9% | [3] 110% | [4] 99.2% | [6] 84.7% | [17] 74.8% | [7] 84.7% | [9] 64.7% | [10] 53.1% | [11] 68.5% | [12] 86% | [13] 103% | [14] 101% | [15] 85.2% | [16] 92.9%
active: [5] -53.3% | [18] -62% | [8] -12.6%
